CSC inhib = cancer stem cell viability inhibitors, primary screen, luminescence. cancer stem cell-like cells viability. inhibition, % at 7.5 µM. 300,000 tested, 1.1% active; in the data active = inhibition above about 75%; tested in HMLE shEcad cells
Beta apoptosis = inhibitors of cytokine-induced beta cell apoptosis, primary screen, luminescence. INS-1E cytokine-induced death, ATP luminescence, 48 h; percent of positive-control rescue, neutral wells zero. 300,000 tested, 0.8% active. protection from apoptosis, % (test concentration not listed). AID 435005, 2010;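 active = Every replicate reaches about 75%, or at least half do and their mean reaches it too, limit read from the data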;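 note: 0% = cytokine-treated negative control wells and 100% = positive control rescue; higher means more ATP so stronger rescue from cytokine killing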
SKKanGAS inh = S. pyogenes SKKanGAS growth inhibitors in kanamycin, primary screen, streptokinase expression inhibitor project, SKKanGAS strain, BacTiter-Glo luminescence; 6 h; inhibition, % at 7.5 µM; 300,000 tested, 1.3% active;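 active = mean replicate score, as percent of positive control median, at least 50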;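 note: strain carries kanamycin resistance gene driven by streptokinase promoter and grows in 40 µg/ml kanamycin; loss of luminescence reflects streptokinase promoter inhibition or plain growth inhibition; 0% = median of DMSO wells and 100% = positive control at its reference dose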
GRIN3A LBD mod = binders of NR3A ligand-binding domain, primary screen, biophysical, differential scanning fluorimetry, uHTS | Glutamate receptor ionotropic, NMDA 3A (GRIN3A) ligand-binding domain | NR3A LBD differential scanning fluorimetry, Tm shift; 0% = protein alone, 100% = glycine-bound protein | Tm shift relative to glycine control, % at 25 µM | 340,000 tested, 2.5% active | AID 1259313, 2017;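 active = melting temperature shift of at least 10% of the positive control shift, at one fixed dose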
MPTP inh = mitochondrial permeability transition pore inhibitors, primary screen, biochemical, isolated mouse mitochondria, absorbance; 360,000 tested, 1.4% active; Ca2+ swelling absorbance, 30 min; inhibition, % at 10 µM;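 active = inhibition of 50% or more, scaled per plate between neutral and stimulator controls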;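 note: 0% = DMSO wells given calcium and 100% = 1 mM EGTA wells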
Mdm2 MdmX PPI = inhibitors of human Mdm2-MdmX association, primary screen, cell-based, luminescence, split luciferase, SaOS-2, uHTS; Protein Mdm4 (Homo sapiens) + E3 ubiquitin-protein ligase Mdm2 (Homo sapiens), …; SaOS-2 split-luciferase Mdm2/MdmX complementation; inhibition, % at 8 µM; 330,000 tested, 3% active; AID 485346, 2010;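 active = inhibition of at least 50% at 8 µM in the primary screen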
Mdm2-MdmX conf = Mdm2-MdmX complex disruptors, retested hits, confirmation, luminescence, single concentration. shares compounds with Mdm2 MdmX PPI. Mdm2-MdmX binding, luminescent assay. inhibition, % at 8 µM. 10,000 tested, 55% active. AID 489028, 2010; in the data active = inhibition above about 40%
Full FLuc ctr = full-length luciferase signal inhibition, confirmation, counter-screen for Mdm2/MdmX interaction inhibitor project, cell-based, single concentration, SaOS-2. shares compounds with Mdm2 MdmX PPI. 6,200 tested, 77% active. SaOS-2 full-length luciferase counterscreen, luminescence. inhibition, % at 8 µM;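 active = mean inhibition at 8 µM reaching about 37%, which flags the compound as non-specific, limit read from the data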;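 note: p53-null SaOS-2 cells with luciferase driven by a doxycycline-inducible promoter; compound on cells about two nights before reading with doxycycline added after day one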
Active calls of the source: *; / = no result shown. Hits are enriched below; roughly 6.9% of the tested compounds scored in any of these assays.

SMILES	CSC inhib	Beta apoptosis	SKKanGAS inh	GRIN3A LBD mod	MPTP inh	Mdm2 MdmX PPI	Mdm2-MdmX conf	Full FLuc ctr
COc1ccc([C@H]2[C@H]3C=CC[C@@H](C)[C@@H]3C(=O)N2Cc2ccccc2)cc1Cl	6	-17	22	0	-2	34	/	/
CC(Oc1ccc(Cl)cc1)C(=O)N1CCN(C(=O)c2ccco2)CC1 (stereo not given)	/	-4	/	1	-1	-23	/	/
O=C(OCC(=O)N1CCOCC1)c1cccc(S(=O)(=O)N2CCCc3ccccc32)c1	-14	-1	-9	0	2	16	/	/
COc1ccccc1C(=O)COC(=O)/C(=C/c1ccccc1)NC(C)=O	-2	/	-5	-3	-1	15	/	/
CCc1ccc(NC(=O)c2cnc(N3CCN(c4ccccn4)CC3)c3ccccc23)cc1	19	44	8	1	1	64*	56*	60*
COc1ccc(-n2ncc3c(N4CCN(Cc5ccccc5)CC4)ncnc32)cc1	37	5	1	-3	1	85*	64*	77*
Oc1cccc(C(Nc2nccs2)c2ccc3cccnc3c2O)c1 (stereo not given)	110*	77*	27	-24	0	77*	81*	21
Cn1nnnc1Sc1ncnc2scc(-c3cccs3)c12	57	-84	/	-1	/	98*	90*	56*
COc1ccc([C@@H]2[C@@H]3C(=O)N(C(C)(C)C)C(=O)[C@@H]3[C@]3(CC(C)C)C(=O)N(c4ccc(C(F)(F)F)cc4)C(=O)N23)cc1	-6	9	8	-4	24	74*	76*	35
CC(C)CC(=O)NC(Nc1ccccc1F)C(Cl)(Cl)Cl (stereo not given)	8	-4	2	-3	-5	1	/	/
O=S(=O)(c1ccc(F)c(F)c1)N1CCN(c2ccccn2)CC1	-8	1	-2	-1	0	9	/	/
COc1ccc(N=c2oc3c(OC)cccc3cc2C(=O)NCc2ccco2)c(OC)c1	29	29	8	2	5	68*	-10	/
CN(C)c1ccc(NC2=C(Cl)C(=O)c3ccccc3C2=O)cc1	147*	-21	/	-2	8	100*	99*	2
CCC(=NNC(=O)c1ccc2c(c1)nc(C)n2CC)c1cc(F)ccc1O	21	90*	/	0	0	58*	22	/
FC(F)Oc1ccc(NC(=S)NC2CCCCCCC2)cc1	/	7	23	2	34	-18	/	/
CC(=O)c1ccc(OCC(=O)OCC(=O)Nc2sccc2C(N)=O)cc1	-10	-5	/	-2	-2	-16	/	/
COc1ccc(OC)c(NC(=O)c2ccc(NC(C)=O)cc2)c1	-5	-5	7	4	2	22	/	/
Cc1ccc(C(=O)NNC(=O)c2cccc(C)c2)cc1	-9	-4	-5	-1	-2	18	/	/
CCOc1ccccc1NC(=O)c1nc(S(=O)(=O)Cc2cccc(C)c2)ncc1Cl	91*	96*	73*	0	-3	100*	76*	55*
CCCC[n+]1ccn(-c2nc3ccccc3nc2[N-]S(=O)(=O)c2ccc(Cl)cc2)c1	-12	-4	7	7	-2	6	/	/
COC(=O)C1=C(C(=O)OC)[C@@H]2N(Cc3ccccc3)c3ccccc3[C@@]23C[C@@H](C(=O)OC)N(C(=O)c2cccs2)C3=N1	33	-5	3	-1	2	60*	21	/
Fc1cccc(Cc2c(C3CCCCC3)nc3ccc(Br)cn23)c1	/	/	/	/	-1	/	/	/
CCN(Cc1ccccc1)C(=O)c1nn(-c2ccc(OC)cc2)c(=O)c2c1c1ccccc1n2C	-6	-1	16	-1	0	0	/	/
O=C(CSc1nnc(CNC(=O)c2ccc(F)cc2)o1)NCc1ccc2c(c1)OCO2	6	-10	-1	-1	0	6	/	/
CC(/C=C(\NC(=O)c1ccccc1)C(=O)N=Nc1c(O)[nH]c2ccc(C)cc12)=C\c1ccccc1	15	34	42	-4	1	64*	47*	82*
SMILES	CSC inhib	Beta apoptosis	SKKanGAS inh	GRIN3A LBD mod	MPTP inh	Mdm2 MdmX PPI	Mdm2-MdmX conf	Full FLuc ctr
O=C(CCl)Nc1cccc(S(=O)(=O)N2CCCCCC2)c1	19	-9	7	1	2	98*	44*	24
CCCN1C(=O)/C(=C/c2nc3ccccc3c(=O)[nH]2)c2cc(C)ccc21	9	-1	11	2	1	30	/	/
CCN1C(=O)c2cccc3c(NC(=O)c4ccc(S(=O)(=O)N(C)C)cc4)ccc1c23	-4	-2	0	0	-1	59*	33	64*
Cc1ccc(-c2nn(-c3ccccc3)cc2/C=C(\C#N)C(=O)NCc2ccccc2)cc1	8	-2	2	0	3	75*	44*	85*
Cc1ccc(NC(=O)Cc2ccc(-c3ccccc3)cc2)nc1	5	-18	25	-1	1	75*	45*	80*
CCC(O)CNC(=O)NC(=C(Cl)Cl)c1ccc(C)c(F)c1 (stereo not given)	14	-4	1	1	1	77*	36	38*
O=C(CCS(=O)(=O)c1ccccc1)Nc1ccccn1	/	-13	-9	-2	-2	23	/	/
CCOC(=O)N1CCN(C(=O)c2ccc(Cn3c(=S)[nH]c4ccc(Br)cc4c3=O)cc2)CC1	-11	54	31	-9	6	55*	27	/
COc1ccc(/C=C2\SC(=S)N(CCC(=O)Nc3ccc(C(=O)O)cc3)C2=O)cc1	-12	-2	12	-1	0	-4	/	/
O=C(CSc1nccc(=O)[nH]1)Nc1cc(C(F)(F)F)ccc1N1CCOCC1	-6	-1	3	-2	-1	-7	/	/
COCCN(C(=O)COC(=O)CCC1CCCCC1)c1c(N)n(Cc2ccccc2)c(=O)[nH]c1=O	/	/	/	/	-2	/	/	/
COc1ccc(CNc2ncc(-c3ccc(F)cc3)n2C)c2ccccc12	8	-2	22	0	4	57*	25	/
Cc1nc(C)c(C(=O)OC(C)C(=O)Nc2ccc(F)cc2)s1 (stereo not given)	/	/	/	3	0	-2	/	/
